± gives the standard deviation of the averaged measurements. The full data set covers some 6,500 targets. This sample favours those with the largest changes.
compound: Nc1ncnc2c1ncn2[C@@H]1O[C@H](COP(=O)(O)OP(=O)(O)OP(=O)(O)O)[C@@H](O)[C@H]1O [adenosine triphosphate]; assay: NP40-soluble protein abundance relative to vehicle (solubility fold change) (ratio); higher = more soluble protein in presence of ATP; settings: concentration: 1mM
Summary of the method: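 In three independent experiments, Jurkat crude lysate made by Dounce homogenisation was treated for 10 min at room temperature and then 3 min at 37 °C with eight concentrations ranging from 0.1 to 10 mM. It was then solubilised with 0.8% NP40 plus benzonase for 60 min at 4 °C and ultracentrifuged. The supernatant was TMT-labelled for LC-MS/MS, and each value is the fold change against the detergent-processed vehicle for the same replicate, using vsn-normalised intensities.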

Chain of UniProt Q6VN20 (Q6VN20 whole entry, one chain of several): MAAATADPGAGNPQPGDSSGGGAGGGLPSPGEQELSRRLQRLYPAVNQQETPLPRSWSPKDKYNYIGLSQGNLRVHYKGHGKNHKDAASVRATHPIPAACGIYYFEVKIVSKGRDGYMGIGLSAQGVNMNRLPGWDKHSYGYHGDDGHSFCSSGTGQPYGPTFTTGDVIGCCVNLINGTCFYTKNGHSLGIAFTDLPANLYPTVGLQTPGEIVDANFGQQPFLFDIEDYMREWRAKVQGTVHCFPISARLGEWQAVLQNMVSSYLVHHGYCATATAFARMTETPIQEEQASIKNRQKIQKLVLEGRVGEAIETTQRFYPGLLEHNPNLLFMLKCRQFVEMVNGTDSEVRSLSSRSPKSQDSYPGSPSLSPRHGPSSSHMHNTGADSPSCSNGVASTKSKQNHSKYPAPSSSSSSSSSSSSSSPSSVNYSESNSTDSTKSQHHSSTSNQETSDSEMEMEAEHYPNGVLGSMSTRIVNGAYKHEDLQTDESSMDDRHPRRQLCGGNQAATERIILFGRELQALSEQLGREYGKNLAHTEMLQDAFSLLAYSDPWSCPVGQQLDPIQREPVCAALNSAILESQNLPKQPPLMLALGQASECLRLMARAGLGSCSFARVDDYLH
Chain of UniProt Q12768 (Q12768 whole entry, one chain of several): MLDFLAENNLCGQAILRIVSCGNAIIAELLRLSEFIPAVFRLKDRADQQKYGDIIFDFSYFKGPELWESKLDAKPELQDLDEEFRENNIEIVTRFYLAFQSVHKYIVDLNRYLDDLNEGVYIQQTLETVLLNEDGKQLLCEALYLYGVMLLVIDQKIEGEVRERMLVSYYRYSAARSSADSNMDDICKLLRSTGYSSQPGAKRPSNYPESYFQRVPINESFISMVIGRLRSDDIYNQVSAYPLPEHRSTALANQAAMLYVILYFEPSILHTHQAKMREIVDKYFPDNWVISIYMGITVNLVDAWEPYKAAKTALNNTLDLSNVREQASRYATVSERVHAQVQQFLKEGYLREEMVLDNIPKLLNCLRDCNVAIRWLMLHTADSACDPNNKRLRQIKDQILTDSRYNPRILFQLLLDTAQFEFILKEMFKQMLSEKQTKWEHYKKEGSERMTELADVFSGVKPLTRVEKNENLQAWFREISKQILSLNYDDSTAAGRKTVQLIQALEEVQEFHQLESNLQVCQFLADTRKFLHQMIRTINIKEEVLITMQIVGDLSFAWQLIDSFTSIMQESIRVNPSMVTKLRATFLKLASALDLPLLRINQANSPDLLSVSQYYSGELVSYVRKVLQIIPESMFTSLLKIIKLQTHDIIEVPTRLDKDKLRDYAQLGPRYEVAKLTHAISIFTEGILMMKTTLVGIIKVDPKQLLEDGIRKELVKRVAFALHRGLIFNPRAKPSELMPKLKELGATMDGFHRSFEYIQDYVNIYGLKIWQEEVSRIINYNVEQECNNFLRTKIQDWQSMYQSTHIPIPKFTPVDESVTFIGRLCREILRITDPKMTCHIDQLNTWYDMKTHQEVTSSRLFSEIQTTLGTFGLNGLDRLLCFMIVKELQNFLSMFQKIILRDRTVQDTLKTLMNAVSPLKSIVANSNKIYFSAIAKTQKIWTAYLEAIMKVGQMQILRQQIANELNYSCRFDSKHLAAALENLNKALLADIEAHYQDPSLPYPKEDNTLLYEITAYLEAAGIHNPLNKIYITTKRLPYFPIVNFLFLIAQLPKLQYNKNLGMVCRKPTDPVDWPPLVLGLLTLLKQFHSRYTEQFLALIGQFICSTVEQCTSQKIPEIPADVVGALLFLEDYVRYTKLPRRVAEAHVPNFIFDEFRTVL
Chain of UniProt Q9Y262 (Q9Y262 whole entry, one chain of several): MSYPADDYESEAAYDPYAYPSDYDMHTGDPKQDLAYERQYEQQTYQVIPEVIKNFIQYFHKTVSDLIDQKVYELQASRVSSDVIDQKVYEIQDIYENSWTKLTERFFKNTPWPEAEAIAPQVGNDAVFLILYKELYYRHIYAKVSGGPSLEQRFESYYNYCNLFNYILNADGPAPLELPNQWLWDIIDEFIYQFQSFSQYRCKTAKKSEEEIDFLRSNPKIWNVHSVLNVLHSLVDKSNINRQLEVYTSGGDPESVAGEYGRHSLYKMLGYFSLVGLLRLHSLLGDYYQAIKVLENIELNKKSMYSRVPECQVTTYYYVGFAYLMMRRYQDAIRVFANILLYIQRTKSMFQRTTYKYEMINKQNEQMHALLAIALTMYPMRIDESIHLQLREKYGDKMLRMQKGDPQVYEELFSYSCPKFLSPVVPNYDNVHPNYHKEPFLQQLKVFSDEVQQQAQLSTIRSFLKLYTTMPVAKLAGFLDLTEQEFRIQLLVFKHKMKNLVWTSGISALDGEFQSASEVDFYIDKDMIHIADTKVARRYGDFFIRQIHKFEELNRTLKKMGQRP
Chain of UniProt O00764 (O00764 whole entry): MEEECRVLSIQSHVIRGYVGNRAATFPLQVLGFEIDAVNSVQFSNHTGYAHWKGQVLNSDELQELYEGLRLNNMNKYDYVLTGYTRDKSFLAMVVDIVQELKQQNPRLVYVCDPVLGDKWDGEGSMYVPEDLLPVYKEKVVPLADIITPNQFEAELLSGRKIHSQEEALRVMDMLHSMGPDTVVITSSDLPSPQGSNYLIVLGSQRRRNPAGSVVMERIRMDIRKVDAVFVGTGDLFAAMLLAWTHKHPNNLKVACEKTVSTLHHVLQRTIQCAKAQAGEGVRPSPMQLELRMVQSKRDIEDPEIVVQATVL
Chain of UniProt Q96F10 (Q96F10 whole entry, one chain of several): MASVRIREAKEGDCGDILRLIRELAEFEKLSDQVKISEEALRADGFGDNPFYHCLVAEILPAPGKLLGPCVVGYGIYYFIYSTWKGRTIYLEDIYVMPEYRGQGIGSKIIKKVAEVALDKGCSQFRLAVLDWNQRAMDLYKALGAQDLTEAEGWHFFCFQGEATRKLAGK
Chain of UniProt Q8IVV7 (Q8IVV7 whole entry, one chain of several): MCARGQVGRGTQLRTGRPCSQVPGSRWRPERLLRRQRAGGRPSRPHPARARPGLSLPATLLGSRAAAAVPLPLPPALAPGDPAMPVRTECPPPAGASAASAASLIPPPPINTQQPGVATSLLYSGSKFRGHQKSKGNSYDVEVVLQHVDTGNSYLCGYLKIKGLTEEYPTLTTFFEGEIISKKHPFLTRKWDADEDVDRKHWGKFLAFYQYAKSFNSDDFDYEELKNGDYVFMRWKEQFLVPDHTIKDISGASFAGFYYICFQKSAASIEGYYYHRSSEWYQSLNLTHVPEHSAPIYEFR
Chain of UniProt O43257 (O43257 whole entry): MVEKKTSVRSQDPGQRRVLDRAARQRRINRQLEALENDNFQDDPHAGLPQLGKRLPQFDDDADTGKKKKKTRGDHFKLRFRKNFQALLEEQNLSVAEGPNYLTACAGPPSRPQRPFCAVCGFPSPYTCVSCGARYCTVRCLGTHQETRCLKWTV
Chain of UniProt Q9BZF1 (Q9BZF1 whole entry, one chain of several): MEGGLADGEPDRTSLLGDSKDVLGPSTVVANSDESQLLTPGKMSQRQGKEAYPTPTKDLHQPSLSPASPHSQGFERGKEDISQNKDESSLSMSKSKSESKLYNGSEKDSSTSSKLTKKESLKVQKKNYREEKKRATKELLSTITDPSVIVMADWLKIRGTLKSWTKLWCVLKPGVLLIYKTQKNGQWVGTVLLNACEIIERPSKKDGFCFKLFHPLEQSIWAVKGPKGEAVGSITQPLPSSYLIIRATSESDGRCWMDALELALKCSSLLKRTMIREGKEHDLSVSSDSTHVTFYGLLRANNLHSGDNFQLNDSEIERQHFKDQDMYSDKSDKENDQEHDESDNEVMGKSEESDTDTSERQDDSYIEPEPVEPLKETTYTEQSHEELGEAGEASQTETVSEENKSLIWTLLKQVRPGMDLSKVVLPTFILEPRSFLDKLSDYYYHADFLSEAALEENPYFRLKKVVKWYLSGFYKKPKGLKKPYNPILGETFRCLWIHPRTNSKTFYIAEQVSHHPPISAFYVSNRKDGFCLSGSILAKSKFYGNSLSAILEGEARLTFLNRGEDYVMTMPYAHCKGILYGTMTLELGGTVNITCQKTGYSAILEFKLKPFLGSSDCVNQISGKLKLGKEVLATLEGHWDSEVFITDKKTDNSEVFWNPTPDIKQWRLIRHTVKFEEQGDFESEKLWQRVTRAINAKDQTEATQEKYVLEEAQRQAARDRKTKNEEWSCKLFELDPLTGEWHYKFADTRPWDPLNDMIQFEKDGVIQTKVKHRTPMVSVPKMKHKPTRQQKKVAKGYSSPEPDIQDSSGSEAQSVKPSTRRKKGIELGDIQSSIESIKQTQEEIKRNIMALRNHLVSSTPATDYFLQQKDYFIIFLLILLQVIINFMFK
Chain of UniProt O75081 (O75081 whole entry): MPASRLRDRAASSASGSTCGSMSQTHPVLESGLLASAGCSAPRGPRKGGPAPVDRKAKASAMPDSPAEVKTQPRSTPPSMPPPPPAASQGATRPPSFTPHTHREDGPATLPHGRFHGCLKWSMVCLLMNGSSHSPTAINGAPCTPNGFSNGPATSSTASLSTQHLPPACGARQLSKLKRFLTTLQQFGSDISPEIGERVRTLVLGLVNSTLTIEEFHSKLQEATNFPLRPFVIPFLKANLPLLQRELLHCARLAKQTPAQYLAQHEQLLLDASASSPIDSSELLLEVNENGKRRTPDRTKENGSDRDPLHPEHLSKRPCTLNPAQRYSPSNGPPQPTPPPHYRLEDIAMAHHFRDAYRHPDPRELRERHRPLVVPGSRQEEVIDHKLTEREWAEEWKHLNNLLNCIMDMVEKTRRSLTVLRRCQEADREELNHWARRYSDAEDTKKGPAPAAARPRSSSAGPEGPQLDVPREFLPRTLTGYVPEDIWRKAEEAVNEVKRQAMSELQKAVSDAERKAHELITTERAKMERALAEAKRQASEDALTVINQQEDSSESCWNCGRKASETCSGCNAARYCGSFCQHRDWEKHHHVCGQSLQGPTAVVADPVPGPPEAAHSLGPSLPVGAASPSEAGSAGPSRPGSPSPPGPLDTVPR

Target	NP40-soluble protein abundance
E7EQI7|Q12768 (UniProt Q12768)	1.06 ± 0.1
XYLB (UniProt O75191)	1 ± 0.053
H7C0H2|Q96EV2|H0Y3K4 (UniProt Q96EV2)	0.963 ± 0.093
H3BPD5|P78549|P78549-2|P78549-3 (UniProt P78549)	1.12 ± 0.16
J3KTL2|Q07955 (UniProt Q07955)	1.41 ± 0.16
G3XAG1|Q96ME7|Q96ME7-3 (UniProt Q96ME7)	1.34 ± 0.038
E9PJN1|O75676|O75676-2 (UniProt O75676)	1.36 ± 0.22
H0YM92|J3KMZ9|P01130|P01130-5|H0YMD1|P01130-4 (UniProt P01130)	0.962 ± 0.026
J3KPF0 (UniProt Q9Y4D8)	1.08 ± 0.036
DYNC1LI2 (UniProt O43237)	0.947 ± 0.049
F8WCD0|Q8NC42 (UniProt Q8NC42)	0.964 ± 0.023
MAN2B1 (UniProt O00754)	0.94 ± 0.027
A0A0A0MTB8|Q8NI36 (UniProt Q8NI36)	1.21 ± 0.057
A0A0C4DGQ5|P04632 (UniProt P04632)	0.9315 ± 0.0081
B7ZBA0|Q8NI27 (UniProt Q8NI27)	1.52 ± 0.091
UniProt A7KAX9|A7KAX9-2	0.937 ± 0.054
H0YLE6|Q9NWH9|H0YNF3 (UniProt Q9NWH9)	0.961 ± 0.054
A0A0D9SEU5|Q6VN20|Q6VN20-3|R4GMX8 (UniProt Q6VN20)	0.968 ± 0.017

Target	NP40-soluble protein abundance
I3L0W4|Q96F10 (UniProt Q96F10)	0.98 ± 0.13
UniProt E9PSI1	0.9713 ± 0.0047
K7ELH7|K7ENE2|Q8IVV7 (UniProt Q8IVV7)	1.04 ± 0.13
G3V0I5|P49821|P49821-2 (UniProt P49821)	0.986 ± 0.025
E9PJI1|Q92993-3|Q92993-4|Q92993|Q92993-2 (UniProt Q92993)	1.06 ± 0.12
G3XAC1|Q9BXS9|Q9BXS9-3|Q9BXS9-7|A0A0C4DFT5|Q9BXS9-4|Q9BXS9-5 (UniProt Q9BXS9)	0.909 ± 0.018
ZNHIT1 (UniProt O43257)	1.12 ± 0.047
UniProt O75081|O75081-2|O75081-4	0.943 ± 0.039
I3L1H5|Q9BZG8 (UniProt Q9BZG8)	0.984 ± 0.17
E9PHG5|Q6UW02 (UniProt Q6UW02)	1.11 ± 0.13
B4DT96|C9JYA1|O15504|O15504-2 (UniProt O15504)	0.985 ± 0.095
UniProt O15169|O15169-2	1.05 ± 0.17
F8W060|Q9BZF1 (UniProt Q9BZF1)	0.936 ± 0.018
PDXK (UniProt O00764)	1.02 ± 0.12
B0QY89|Q9Y262 (UniProt Q9Y262)	1.09 ± 0.093
J3KTE4|J3QR09|P84098 (UniProt P84098)	1.01 ± 0.053
TMEM120B (UniProt A0PK00)	0.948 ± 0.058
SLC25A20 (UniProt O43772)	0.918 ± 0.088

same assay, conditions: concentration: 2mM

Target	NP40-soluble protein abundance
E7EQI7|Q12768 (UniProt Q12768)	1.06 ± 0.075
XYLB (UniProt O75191)	0.986 ± 0.062
H7C0H2|Q96EV2|H0Y3K4 (UniProt Q96EV2)	0.942 ± 0.056
H3BPD5|P78549|P78549-2|P78549-3 (UniProt P78549)	1.2 ± 0.029
J3KTL2|Q07955 (UniProt Q07955)	1.53 ± 0.14
G3XAG1|Q96ME7|Q96ME7-3 (UniProt Q96ME7)	1.407 ± 0.0052
E9PJN1|O75676|O75676-2 (UniProt O75676)	2.6 ± 1.5
H0YM92|J3KMZ9|P01130|P01130-5|H0YMD1|P01130-4 (UniProt P01130)	0.977 ± 0.016
J3KPF0 (UniProt Q9Y4D8)	1.04 ± 0.068
DYNC1LI2 (UniProt O43237)	0.939 ± 0.049
F8WCD0|Q8NC42 (UniProt Q8NC42)	0.992 ± 0.013
MAN2B1 (UniProt O00754)	0.948 ± 0.017
A0A0A0MTB8|Q8NI36 (UniProt Q8NI36)	1.37 ± 0.057
A0A0C4DGQ5|P04632 (UniProt P04632)	0.964 ± 0.077
B7ZBA0|Q8NI27 (UniProt Q8NI27)	1.62 ± 0.074
UniProt A7KAX9|A7KAX9-2	0.91 ± 0.046
H0YLE6|Q9NWH9|H0YNF3 (UniProt Q9NWH9)	0.988 ± 0.027
A0A0D9SEU5|Q6VN20|Q6VN20-3|R4GMX8 (UniProt Q6VN20)	0.944 ± 0.05

Target	NP40-soluble protein abundance
I3L0W4|Q96F10 (UniProt Q96F10)	0.932 ± 0.07
UniProt E9PSI1	0.986 ± 0.015
K7ELH7|K7ENE2|Q8IVV7 (UniProt Q8IVV7)	0.979 ± 0.11
G3V0I5|P49821|P49821-2 (UniProt P49821)	0.96 ± 0.02
E9PJI1|Q92993-3|Q92993-4|Q92993|Q92993-2 (UniProt Q92993)	0.959 ± 0.11
G3XAC1|Q9BXS9|Q9BXS9-3|Q9BXS9-7|A0A0C4DFT5|Q9BXS9-4|Q9BXS9-5 (UniProt Q9BXS9)	0.891 ± 0.037
ZNHIT1 (UniProt O43257)	1.16 ± 0.012
UniProt O75081|O75081-2|O75081-4	0.9218 ± 0.0052
I3L1H5|Q9BZG8 (UniProt Q9BZG8)	1.03 ± 0.12
E9PHG5|Q6UW02 (UniProt Q6UW02)	1.02 ± 0.16
B4DT96|C9JYA1|O15504|O15504-2 (UniProt O15504)	1.21 ± 0.19
UniProt O15169|O15169-2	0.887 ± 0.14
F8W060|Q9BZF1 (UniProt Q9BZF1)	0.933 ± 0.035
PDXK (UniProt O00764)	0.987 ± 0.058
B0QY89|Q9Y262 (UniProt Q9Y262)	1.25 ± 0.15
J3KTE4|J3QR09|P84098 (UniProt P84098)	1 ± 0.027
TMEM120B (UniProt A0PK00)	1.05 ± 0.042
SLC25A20 (UniProt O43772)	0.945 ± 0.037

From the supplement of paper PMC6411743
